MT1-MMP txn act = activates MT1-MMP transcription; HT1080 MT1-MMP promoter luciferase reporter, luminescence, overnight; hits give high values; activation factor at 10 µM; hit rate 0.16% among 86,000; AID 750;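 active = activation factor of at least 2 for MT1-MMP transcription at 10 µM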
Measles CPE = protection of cells from measles virus | AID 841 | Measles virus-infected cells, CPE protection, absorbance | hit rate 1.5% among 140,000 | protection (pct of control), % at 4 µM; in the data active = protection mostly above about 24%, no sharp cut-off; inactive = mostly below about 26%
Smad3 inh = Smad3 (human) transcription factor binding inhibition. TR-FRET Smad3/Dy647-FoxH1 peptide binding, europium anti-His. inhibition, % at 25 µM. hit rate 0.29% among 88,000;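 active = compounds that reduce the energy-transfer binding signal between the protein and its labelled peptide by more than half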;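 note: 0% = Smad3 plus labelled peptide maximal FRET and 100% = peptide-only background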
Target sequence (P84022 whole entry, looked up): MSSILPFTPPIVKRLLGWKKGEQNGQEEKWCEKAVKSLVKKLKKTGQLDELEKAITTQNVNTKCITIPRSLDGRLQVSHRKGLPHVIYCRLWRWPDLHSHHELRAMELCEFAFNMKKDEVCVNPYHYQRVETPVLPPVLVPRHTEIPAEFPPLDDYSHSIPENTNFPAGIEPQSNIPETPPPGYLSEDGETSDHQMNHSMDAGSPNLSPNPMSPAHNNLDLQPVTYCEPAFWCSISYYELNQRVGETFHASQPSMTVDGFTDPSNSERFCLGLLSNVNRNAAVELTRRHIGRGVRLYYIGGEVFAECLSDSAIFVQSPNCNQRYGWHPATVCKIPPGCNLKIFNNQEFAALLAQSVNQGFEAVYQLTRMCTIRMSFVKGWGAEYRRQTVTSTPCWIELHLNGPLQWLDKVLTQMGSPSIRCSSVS
Starred values were filed as active, the others as inactive; · = no result given; [ ] = another dose, or the depositor's remark. This is a sample that favours compounds with a hit; in the whole collection about 1.7% have one here.

SMILES	MT1-MMP txn act	Measles CPE	Smad3 inh
COC(=O)c1ccc(Cn2c(O)c(N=O)c3ccccc32)o1	1.1	65.9*	-15.3
C[C@@H]1C=C[C@](Cc2ccccc2)(C(=O)NCCN2CCOCC2)N1C(=O)c1ccccc1	1	·	·
O=C(Nc1ccccc1SCC1CSc2nc3ccccc3c(=O)n21)c1ccccc1 (stereo not given)	·	4.1	·
CCC1SC2=NC(C)=C(C(=O)OCCOC)C(/C=C/c3ccccc3OC)N2C1=O (stereo not given)	1.1	54.1*	-7.9
Cc1ccc(N(Cc2ccccc2)Cc2ccccc2)cc1	·	·	5.6
N#Cc1c(Nc2ccc(F)cc2)sc(C(=O)c2ccccc2)c1N	·	14.9	·
CNC(=O)c1nn(-c2ccc(C)cc2)ccc1=O	·	43.0*	·
CCOC(=O)Cc1csc(N)n1	1	3.8	-8.8
Ic1ccc2c(c1)N(c1ccccc1)c1cc(Nc3ccc4nc5ccc(I)cc5[n+](-c5ccccc5)c4c3)ccc1N2	·	·	89.7*
Cc1cc(C)n2ncnc2n1	1.1	6.2	0.5
COc1cccc2[nH]c(-c3ccccn3)nc12	·	·	1.4
O=C(COc1ccc(F)cc1)N1CCC(c2ccccc2)C1 (stereo not given)	2.1*	4.4	-2.9
Cc1ccc(C(=O)Nc2ccccc2C(=O)N2CCOCC2)cc1[N+](=O)[O-]	·	29.2	·
CCNC(=S)N1CCC(NC(=O)C2CCCCC2)CC1	1.1	2.1	1.7
Cc1cc(C)cc(NC(=O)CSc2ccc(-c3cccs3)nn2)c1	·	40.8*	·
CCOc1cc(/C=N/O)ccc1OCc1ccc(F)cc1	·	3.8	·
COc1ccc(OCC(O)CN2CCN(c3ncccn3)CC2)cc1 (stereo not given)	·	4.8	·
CCOc1ccc(N=Nc2cc(C(C)C)ccc2O)cc1	·	26.3*	·
CCN(CC)c1c(-c2ccccc2)c2cc(C)ccc2[nH]c1=O	1.1	9.7	50.4*[fluorescence artefact?]
CC(OC(=O)CCc1nc2ccccc2c(=O)[nH]1)C(=O)c1ccc(C(C)(C)C)cc1 (stereo not given)	·	3.5	·
Cc1ccc2oc(-c3cccc(NC(=O)/C=C/c4cccc([N+](=O)[O-])c4)c3C)nc2c1	·	3.8	·
CCCC[C@@H]1C[C@H]1C(NC(=O)c1cccs1)c1ccc(C(F)(F)F)cc1 (stereo not given in full)	1.2	·	·
CC(C)Cn1cnc2c(c1=O)c1nc3ccccc3nc1n2Cc1ccc2c(c1)OCO2	1.1	57.6*	13.1
Cc1cc(S(=O)(=O)N(Cc2ccccn2)Cc2ccco2)ccc1-n1cnnn1	1.2	4.9	5.6
CC(C)NC(=O)c1ccccc1-c1nc(-c2ccccc2Cl)no1	1.3	14.8	-11.8
SMILES	MT1-MMP txn act	Measles CPE	Smad3 inh
O=C(N1CCN(c2ccccc2)CC1)C1(c2cccs2)CCOCC1	·	11.2	·
O=C(CSc1cccc[n+]1[O-])Nc1cc(S(=O)(=O)N2CCOCC2)ccc1Cl	·	5.2	·
COC(=O)[C@@]1(Cc2ccc(F)cc2)[C@H]2c3cc(C(=O)N4CCCC4)n(Cc4cccc5ccccc45)c3C[C@H]2CN1C(=O)c1ccccc1	1.2	·	·
c1ccc(C(CCN2CC3CCC(CC3)C2)c2ccccc2)cc1	·	·	-3.0
CCn1c(SCc2ccccc2)nnc1-c1cccs1	1.1	3.7	6.0
Cc1ccc(S(=O)(=O)N2CCCN(c3nc4cc(C)ccc4cc3C#N)CC2)cc1	1.3	21.1	9.4
CN(C)Cc1cc(C(C)(C)C)cc(CN(C)C)c1O	·	·	6.8
Cc1cc(N2CCN(C(=O)c3ccco3)CC2)n2ncc(-c3ccccc3)c2n1	1.9	39.3*	13.6
CCN(CC)COC(=S)S	·	·	24.9
CCn1ncc(Br)c1C(=O)Nc1ccn(C23CC4CC(CC(C4)C2)C3)n1	·	40.7*	·
CNC1=C(Cl)C(=O)c2ccncc2C1=O	1.1	·	·
Cc1ccc(N(C(=O)Cc2cccs2)C(C(=O)NC2CCCCC2)c2ccccn2)cc1C (stereo not given)	·	11.6	·
Nc1nc2c(C(=O)NCc3cccs3)nnn2c2cccc(Cl)c12	·	·	4.0
CCOC(=O)C1=C(CCc2ccccc2)NC(=O)NC1c1ccc(Cl)cc1 (stereo not given)	1.1	·	·
O=C(Nc1nn[nH]n1)c1nc(-c2ccccc2)cc(=O)[nH]1	·	·	7.5
CC(=O)N[C@H](Cc1ccc(O)cc1)C(=O)O	·	·	-3.9
CC(=O)CSc1nnc(Cc2ccc3c(c2)OCO3)o1	1.2	20.4	3.9
C[C@@H](C(=O)NCc1nc2ccccc2[nH]1)[C@@H]1C[C@@]1(C)[C@@H](NC(=O)OCc1ccccc1)c1ccccc1	1.2	·	·
O=C(Nc1ccc(Cl)cc1)Nc1ccccc1C(=O)NCc1ccco1	·	37.6*	11.7
O=C(Nc1ccccc1SCC1CSc2nc3ccccc3c(=O)n21)c1ccccc1Cl (stereo not given)	·	4.3	·
c1ccc2c(c1)ncn2-c1ccc(-c2ccnc(-c3ccncc3)n2)cc1	·	5.8	·
COc1cc(/C=N\n2nnnc2N)ccc1OCc1ccc(F)cc1	1	59.7*	0.7
Cc1ccc(Cl)cc1NC(=O)Cn1cccc1	1.1	70.3*	1.9
O=C(OCC(=O)N1CCc2ccccc21)c1cccnc1Cl	1.7	6.4	-2.9
CC1CCC(n2c(=S)[nH]c3ccccc3c2=O)CC1 (stereo not given)	1	9.1	0.4
SMILES	MT1-MMP txn act	Measles CPE	Smad3 inh
COc1cccc(/C=N/N2CCN(c3ccccc3OC)CC2)c1	·	49.0*	·
Clc1cccc(Cl)c1C(Nc1nncs1)Nc1nncs1	·	·	9.5
CSC(=Nc1ccc(Cl)cc1)N[n+]1ccccc1	·	7.7	·
O=c1c2ccccc2nc2n1C(CSCc1ccc(Cl)cc1)CS2 (stereo not given)	·	4.5	·
O=C(CCl)Nc1cccc(-c2cnc3ccccc3n2)c1	0	1.6	7.3
CC(C)CC(c1nnnn1C1CCCC1)N1CCN(c2ccccc2F)CC1 (stereo not given)	1.2	41.7*	2.0
CCCCC(=O)Nc1cccc(NC(=S)NC(C)=O)c1	·	11.4	·
NCCSS(=O)(=O)CCN	·	·	61.9*
C=C(CC1([C@@H](NP(=O)(c2ccccc2)c2ccccc2)[C@H]2C[C@@H]2CCCC)CC1)c1cccc(OC)c1	1	·	·
O=C(Nc1ccccc1SCC1CSc2nc3ccccc3c(=O)n21)c1cccc(Cl)c1 (stereo not given)	·	35.9*	·
COc1ccc(-n2c(C)cc(C(=O)Cn3nnc4ccccc4c3=O)c2C)cc1	1.2	·	-1.6
O=Nc1ccc(NOC(=O)c2ccccc2Br)cc1	·	27.7*	·
Cc1ccc(C(=O)OCC(=O)c2c[nH]c3ccccc23)cc1	·	12.7	·
CN(CCO)Cc1ncccc1O	·	·	3.6
N=C(N)SCCON1C(=O)c2ccccc2C1=O	·	·	3.2
Cc1cc(Cl)ccc1OCC(=O)N/N=C1\CC2C=CCC12 (stereo not given)	·	18.6	·
O=S(=O)(Nc1nc2ccccc2nc1N1CCN(c2ccccc2F)CC1)c1ccc(Cl)cc1	1.3	6.5	6.8
CC1(C)CC(=O)C2=C(C1)NC(SCC(=O)Nc1ccccc1)=C(C#N)C2c1ccco1 (stereo not given)	1	38.2*	1.1
O=C(OCC(=O)N1CCCc2ccccc21)c1cccnc1Cl	·	38.6*	·
Cc1nccc(-c2ccc(-n3cnc4ccccc43)cc2)n1	1.8	28.6*	-4.0
COc1cc(/C=N/n2nnnc2N)ccc1OCc1c(C)no[n+]1[O-]	·	9.2	·
S=c1sc(SCCOc2ccccc2)nn1-c1ccccc1	·	92.8*	·
NCCCS(=O)(=O)O	1.2	4.8	-8.2
CCCn1nnnc1SCC(=O)N1CCOCC1	1.2	9.3	-11.0
